Compounds without any hit were thinned out: in the full panel of roughly 83,000, 20% have a hit.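 Assay: single dose, 48 h. Readout: percent growth (0 = no net growth; negative = cell death). Active: <10.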 Activity calls are given as the source filed them.

This note sets out measurements from PubChem BioAssay (NCI).

The test concerns SR leukemia. As to the kind of experiment: NCI-60 one-dose screen, 48 h (100 = growth as untreated, 0 = no growth, -100 = all killed). The following applies: 10 µM unless noted. The method, then: Growth inhibition of the SR human tumor cell line is measured as a screen for anti-cancer activity. Cells are grown in 96 well plates and exposed to the test compound for 48 hours. Compounds are tested at a single concentration, which is 10^-5 M for most compounds. The reported endpoint is percent growth (GI% or GIPRCNT), where numbers from 0 - 100% represent growth inhibition, and numbers from -100% - 0 represent cell death. For example, a value of 40 represents 60% growth inhibition. A value of 0 means no net growth occurred over the course of the experiment. A value of -40 indicates 40% of cells at the beginning of the experiment died by the end of the experiment. A value of -100 means all cells are dead at the end of the experiment.
NCI-60 Human Tumor Cell Lines Screen was performed using the standard one-dose NCI protocol, which is described in more detail at https://dtp.cancer.gov/discovery_development/nci-60/default.htm.
Compounds with GIPRCNT values below 10 were considered active. Activity score was based on GIPRCNT using the following formula: […]
Score is 0 for GIPRCNT values of 100 or above, 50 for GIPRCNT values of 0, and 100 for GIPRCNT values of -100.
Regarding `O=C(O)CCC/C=C\C[C@H]1C=CC(=O)/C1=C/C[C@@H](O)CCc1cccc(C(F)(F)F)c1`, the growth is -7.7% (active).
As for `CCC(C)(c1cc(C(C)(C)C)c(O)c(C(C)(C)C)c1)c1cc(C(C)(C)C)c(O)c(C(C)(C)C)c1`, the figure is 90.4% (inactive).
As for `COc1ccc(-c2cc(-c3ccc(Cl)cc3)c(C#N)c(=O)n2CCCCCC(=O)Nc2ccccc2N)cc1`, the figure is -1.58% (active).
As for `Cc1ccc2c(n1)C(=O)C(Cl)=C(Nc1ccccc1C(C)C)C2=O`, the figure is 33.4% (inactive).
Consider `CCOC(=O)Nc1ccc(-c2nc(-c3cccc(OCCN4CCOCC4)c3)c(-c3ccnc(Br)c3)[nH]2)cc1`, for which the growth was -12.9% (active).
Take `Cc1nc(NC(=O)COc2ccc(/C=C3\Cc4ccc(Cl)cc4C3=O)cc2)sc1C`: the growth was 93.2% (inactive).
With `Cc1ccc(-c2nc(N3CCN(CC(=O)Nc4ccc(Cl)c(C(F)(F)F)c4)CC3)c3ccccc3n2)cc1`, the growth is 87.2% (inactive).
Turning to `NCCOc1ncccc1/C=C1\C2C=CC=CC2C2C=CC(F)=CC12` (stereo not given), the growth is 0.916% (active).
As for `Cc1cc(-c2cc(C)c(N)cc2C)c(C)cc1N`, the figure is 45.5% (inactive); as for `COc1c(N2CC3CCCN(C(C)=O)C3C2)c(F)cc2c(=O)c(C(=O)N[C@H]3C(O)[C@@H](O)C(CO)O[C@H]3O)cn(C3CC3)c12` (stereo not given in full), 108% (inactive); as for `COc1ccc(-c2nc(NCCO)[nH]c(=O)c2C#N)cc1`, 94.3% (inactive).
In the case of `O=c1c2cccc(Cl)c2sc2c(NCCCNCCO)nc3ccccc3c12` it was -51.2% (active); in that of `CC1=C([Se]CC(OC(=O)[C@@H](CSSC(C)(C)C)NC(=O)OC(C)(C)C)C(=O)NC(C)(C)C)C(=O)c2ccccc2C1=O` (stereo not given in full), 22% (inactive).
As for `CC1Cc2c(ncn3c(-c4ccc(F)cc4)nnc23)N(C)c2ccccc21` (stereo not given), the figure is 25% (inactive).
`COC1=C(C)C(=O)c2c(c(CCCl)c3n2CCC3O)C1=O` (stereo not given): the growth was 7.38% (active).
For `CC([C@H]1CCC2C3CCC4C[C@@H](NC=O)CC[C@]4(C)C3CC[C@@]21C)N(C)C` (stereo not given in full), the growth is -38.7% (active).
In the case of `O=C1CCC/C=C\C[C@H]2C=CC(=O)/C2=C/C[C@H](CCc2cccc(C(F)(F)F)c2)O1` it was -4.73% (active); in that of `CS(=O)(=O)N(c1cc(-c2ccc3ncnc(Nc4ccc(F)c(Cl)c4)c3c2)cnc1Cl)S(C)(=O)=O`, 47.5% (inactive).
For `O=C(Nc1ccc(-c2nc(-c3cccc(OCCN4CCOCC4)c3)c(-c3ccnc(Br)c3)[nH]2)cc1)c1ccccc1`, the growth was -11.6% (active).
In the case of `COc1cc(C2CC(c3ccc(SC)cc3)=NN2C(C)=O)cc(OC)c1OC` (stereo not given) it was 33.8% (inactive).
For the compound `Cn1cc(-c2cc3ncnc(Nc4ccc(CC(=O)Nc5cc(C(C)(C)C)on5)cc4)c3s2)cn1`, the growth was 10.9% (inactive).
As for `c1ccc(Cc2nn3cc(-c4ccccc4)nc3s2)cc1`, the growth is 82.1% (inactive).
For `O=c1c2cc(F)ccc2sc2c(NCCN3CCOCC3)nc3ccccc3c12`, the growth was 28.3% (inactive).
Consider `O=C(Nc1c2ccccc2nc2ccccc12)c1ccccc1CN1C(=O)c2ccccc2C1=O`, for which the growth was 30.5% (inactive).
In the case of `COc1ccc(N)c(N)c1` it was 121% (inactive).
For the compound `O=C1/C(=C/c2ccc(F)cc2)Sc2c(Br)cccc21`, the growth is 50.5% (inactive).
In the case of `O=c1c2cc(F)ccc2sc2c(NCCCNCCO)nc3ccccc3c12` it was -45.1% (active); in that of `O=C1c2cccc3cccc(c23)C(=O)N1N1C(=O)c2cccc3c(NC4CCCCC4)ccc(c23)C1=O`, 90.2% (inactive).
As to `CCCCCCNC(=O)Oc1ccc(/C(=C(\C)c2ccc(Cl)cc2)c2ccc(OCCN3CCCCC3)cc2)cc1`, the growth is -22.4% (active).
In the case of `CC1CN(C2CCCCC2)C(=S)N(c2ccccc2)C1=O` (stereo not given) it was 98.7% (inactive).
In the case of `C=C(C)C1CCC2(C)OC2C1` (stereo not given) it was 116% (inactive).
As to `C=C1C(=O)O[C@H]2[C@H]1CC/C(COC(=O)CCSSCCC(=O)OC/C1=C/CC[C@@]3(C)O[C@H]3[C@H]3OC(=O)C(=C)[C@@H]3CC1)=C\CC[C@@]1(C)O[C@@H]21`, the growth was -14.1% (active).
Regarding `CN1CCN(Cc2ccc(NC(=O)c3ccc(C(C)(C)C)c(C#Cc4cnc5cccnn45)c3)cc2C(F)(F)F)CC1`, the growth was -49.7% (active).
As for `COc1cccc(-c2nc(-c3ccc(NC(=O)C(C)C)cc3)[nH]c2-c2ccnc(Br)c2)c1`, the figure is -14.5% (active); as for `COc1ccc2nc(NC(=O)c3cccnc3Nc3ccc(S(N)(=O)=O)cc3)sc2c1`, 59.6% (inactive).
In the case of `O=C(Nc1ccc(Cl)cc1F)c1ccccc1O` it was 15.8% (inactive); in that of `COc1ccc2sc3c(NCCO)nc4ccccc4c3c(=O)c2c1`, 83.9% (inactive); in that of `C=C1C(=O)O[C@H]2[C@H]1CC/C(COC(=O)CCC(=O)NCCOCCOCC(=O)Nc1ccc(OC)c(C(N)=O)c1O)=C\CC[C@@]1(C)O[C@@H]21`, 46.8% (inactive).
Consider `COc1ccc(C(Cc2ccccc2)NCCN2CCOCC2)cc1` (stereo not given), for which the growth is 96.4% (inactive).
As for `CCCCC[C@H](O)C/C=C1/C(=O)C=C[C@@H]1C/C=C\CCCC(=O)O`, the growth was 15.8% (inactive).
